Source: PubChem
SARS PLP yeast – qHTS of Yeast-based Assay for SARS-CoV PLP; Potency, µM (titrated, usually from 32.9 µM), for the others: top-dose activity, positive = growth rescue, actives largely listed as activators; 0.19% of 330,000 active; S. cerevisiae expressing SARS-CoV PLpro, growth rescue; calls by dose curve; note: potency is the fitted concentration of half-maximal effect; 0% is about no effect; nearly all actives have a fitted effect of over 55% in size
AmpC no deterg – qHTS Inhibitors of AmpC Beta-Lactamase (assay without detergent); P00811; AmpC nitrocefin hydrolysis, absorbance 480 nm, 0.0001% Triton; Potency, µM (top dose mostly 57.1 µM), for inactives: at the top dose activity change, negative = inhibition, hits mostly inhibitors; 0.52% of 330,000 active; AID 485341, 2010;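 note: potency is the fitted concentration of half-maximal effect; plate controls were no compound for no effect and no enzyme for full effect; nearly all actives have a fitted effect of over 20% in size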
Target sequence (P00811 whole entry, looked up): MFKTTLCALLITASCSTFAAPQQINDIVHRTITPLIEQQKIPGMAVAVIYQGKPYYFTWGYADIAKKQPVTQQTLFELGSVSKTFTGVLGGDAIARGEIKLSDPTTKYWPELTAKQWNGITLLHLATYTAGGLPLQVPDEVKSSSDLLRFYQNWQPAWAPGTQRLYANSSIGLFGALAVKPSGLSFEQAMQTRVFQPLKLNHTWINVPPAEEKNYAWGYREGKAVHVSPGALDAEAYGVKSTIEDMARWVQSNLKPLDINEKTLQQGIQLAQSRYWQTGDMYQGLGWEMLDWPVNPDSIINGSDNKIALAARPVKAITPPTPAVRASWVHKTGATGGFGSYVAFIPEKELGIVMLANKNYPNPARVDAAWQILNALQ
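20 mM phosphate pH 7.0 + 0.01% (detergent screen) or 0.0001% Triton X-100; 5.3 nM AmpC reagent; cpd preinc 15 min RT; nitrocefin (800 uM stock) to start; A480 q20 s × 4 min; Activity was normalised to no-enzyme and no-compound control wells.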
AMA1-RON2 inh – qHTS for Inhibitors of AMA1-RON; Towards Development of Antimalarial Drug Lead: Primary Screen; AlphaScreen AMA1-biotinylated RON2 peptide binding; Potency, µM (top dose mostly 58.2 µM), for the others: at the top dose activity change, negative = inhibition, usual class: inhibitors; 0.2% of 360,000 active; AID 720542, 2013;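 note: potency is the fitted concentration of half-maximal effect; 0% = vehicle wells and -100% = peptide control; nearly all actives have a fitted effect of over 45% in size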
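AMA1 (3D7) with his tag at 25 nM final met compounds first, then biotinylated RON2 peptide at 25 nM; detection used donor plus acceptor beads, 10 µg/mL apiece, read by AlphaScreen after 30 min at room temperature.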
CHX counter – Cycloheximide Counterscreen for Small Molecule Inhibitors of Shiga Toxin; cell reporter, cycloheximide protein synthesis inhibition counterscreen; max response, %; AID 2314, 2010; 12% of 300,000 active; in the data active = max response mostly above about 13%, no sharp cut-off; inactive = mostly below about 14%; note: read at 38.3 µM for the half of the compounds with a filed dose; 0% is about no effect
AmpC inh detg – qHTS Inhibitors of AmpC Beta-Lactamase (assay with detergent); 0.041% of 370,000 active; AmpC hydrolysis of nitrocefin, absorbance 480 nm, 0.01% Triton; Potency, µM (highest dose often 114 µM), for inactives: top-dose activity change, negative = inhibition, usual class: inhibitors; P00811;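 note: potency is the fitted concentration of half-maximal effect; 0% = no-compound wells and -100% = no-enzyme wells; nearly all actives have a fitted effect of over 25% in size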
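20 mM phosphate pH 7.0 + 0.01% (detergent screen) or 0.0001% Triton X-100; 5.3 nM AmpC reagent; cpd preinc 15 min RT; nitrocefin (800 uM stock) to start; A480 q20 s × 4 min; Activity was normalised to no-enzyme and no-compound control wells.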
Shiga toxin inh – A qHTS for Small Molecule Inhibitors of Shiga Toxin | Vero cells, Shiga toxin protein synthesis inhibition reporter | inhibition, % at 38.7 µM | 9.2% of 290,000 active; in the data active = inhibition mostly above about 28%, no sharp cut-off; inactive = mostly below about 43%; note: 0% is about no effect
An asterisk follows results filed as active; u = inconclusive; x = not tested or not shown; [ ] = remark or other dose. Shown is part of a subset that was picked to be rich in hits. Unless noted, calls come from the whole dose curve; as a rule, active = well fitted curve in the direction sought with a large enough effect; inconclusive = small, poorly fitted or top-dose-only effect, or another doubt; inactive = no such curve, though single readings can be large; an effect the other way counts as inactive or inconclusive.

SMILES | SARS PLP yeast | AmpC no deterg | AMA1-RON2 inh | CHX counter | AmpC inh detg | Shiga toxin inh
Cc1ccc(-c2nc(S(=O)(=O)c3ccc(F)cc3)c(SCC(=O)NCC3CCCO3)o2)cc1 (stereo not drawn) | -34% | 2% | 3% | 0 | -3% | -10
CS(=O)(=O)N1CCN(c2ccc(NC(=O)c3ccccc3)cc2)CC1 | -1% | 2% | 2% | 37* | -11% | 82*
COc1ccc(CCNC(=O)NC2CCCCC2)cc1 | 5% | -17% | 2% | 11 | 3% | 18
S=c1[nH]c(-c2ccccc2)cn1/N=C/c1cccc2ccccc12 | 4% | 2.5µM* | 47% | 16 | -1% | 33
COc1ccc(C2=NN(C(=O)c3cccs3)C(c3ccc(OC)cc3)C2)cc1 (stereo not drawn) | -2% | -7% | -8% | 13* | -10% | 22
CCCn1c(=O)sc2cc(NC(=O)c3ccccc3OCC)ccc21 | x | x | x | x | 6% | x
COC(=O)c1cccc(-n2cnnn2)c1 | 6% | -18% | -2% | -3 | u | -3
Cc1[nH]c2ccccc2c1/C=C/C(=O)c1ccccc1 | -20% | -30% | -5% | 25* | -11% | 86*
O=C(Nc1ccccc1)Nc1ccc(C(=O)N2CCOCC2)cc1 | -21% | 8% | 3% | 46* | 1% | 62*
CC(=O)c1ccc(S(=O)(=O)N2CCCC2)cc1 | 3% | -9% | 2% | 43* | -5% | 82*
COc1ccc(S(=O)(=O)Cc2ccc(C(=O)N3CCN(c4cc(C)ccc4C)CC3)o2)cc1 | 0% | 130% | -10% | 14* | u | -5
Cc1cccc(N2CCN(C(=O)c3ccc4nc(N5CCCCC5)sc4c3)CC2)c1C | 1% | 0% | 1% | 3 | -1% | 31
CCOc1ccc2cc(S(=O)(=O)N3CCOCC3)ccc2c1 | -1% | 0.4µM* | -5% | -1 | -2% | 5
Cn1cc(-c2nc3ccccc3[nH]2)c2ccccc21 | -11% | -16% | -18% | 36* | -14% | 87*
Cc1cccc(-c2nsc(SCC(=O)NCc3ccc4c(c3)OCO4)n2)c1 | 2% | -45% | -1% | -2 | u | -11
COC(=O)C1=CO[C@@H](C)[C@@H]2CN3CC[C@]4(C(=O)Nc5ccccc54)[C@@H]3C[C@H]12 | -19% | -16% | 27% | -2 | -18% | -9
CCOCC(=O)Nc1cc(C(=O)Nc2ccccc2)ccc1Cl | -9% | -31% | 32% | 14 | u | 18
CCOC(=O)C1=C(C)Nc2ccccc2N=C1NC(=O)c1cccc(S(=O)(=O)N(C)C)c1 | 5% | -14% | -9% | -3 | -15% | -14
CC(Oc1ccccc1)c1ccn[nH]1 (stereo not drawn) | 0% | -6% | 11% | -3 | 1% | 18
COc1ccc(C2=C(Nc3ccc(C)cc3)c3ccccc3C2=O)cc1 | -5% | -21% | -30% | 1 | u | -13
O=C(Nc1ccc(Cl)cc1Cl)c1ccc(-c2ccccc2)cc1 | 8% | -31% | -21% | -3 | -6% | 9
CCCn1ncc2c(Nc3ccc(C)c(C)c3)ncnc21 | -12% | -2% | 18% | 47* | u | 110*
O=C(CN1CCOCC1)Nc1nc(-c2ccccc2)cs1 | 1% | -13% | 0% | 11 | -8% | 27
Oc1cccc(C(Nc2ccccn2)c2ccc3cccnc3c2O)c1Cl (stereo not drawn) | x | x | x | x | 21% | x
CCC(C(=O)NCc1ccc(F)cc1)N(Cc1ccco1)C(=O)c1snc(C(N)=O)c1N (stereo not drawn) | 9% | -10% | 1% | -5 | u | -4
CC1CCCN(C2(O)C(=O)Nc3c(C(F)(F)F)cccc32)C1 (stereo not drawn) | 0% | 2% | 13% | 9.4* | 5% | 24
O=C(Nc1ccccc1)N1CCC(c2ccccc2)C1 (stereo not drawn) | 9% | -21% | -6% | 39* | -9% | 83*
O=C(c1ccc(S(=O)(=O)N2CCCCC2)cc1)N1CCN(Cc2ccc3c(c2)OCO3)CC1 | 2% | 149% | -14% | -4 | -7% | 23
CCOc1ccc(/C=N/Nc2cc(N3CCOCC3)ncn2)c(O)c1 | x | x | 57% | x | x | x
